# Changes are numbered by the printed parent chain.
# Tests used:
# Assay in all cases: yeast three-hybrid, YBZ-1, SC-Leu-His + 0.5 mM 3-AT, 4 days
# Settings in all cases: tags: N-Gal4 AD-HA kept; label: inside an RPR1-promoter hybrid RNA with tandem MS2 sites; ssRNA
# PUM1 PUF domain R4-LGL = PUM1 PUF domain R4-LGL (Homo sapiens, UniProt Q14671 828-1176, N971L;H972G;Q975L)
# How it was run: (§1)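 Pumilio-1 PUF domain libraries, randomized (NNK) at the three base-contacting residues of each repeat, were co-expressed with matching RNA elements from a centromeric plasmid in strain YBZ-1 (LexA–MS2 coat fusion, HIS3 reporter). Transformants were plated on SC-Leu (input) and SC-Leu-His + 0.5 mM 3-AT (selection) for four days, and repeat regions were PCR-amplified and Illumina-sequenced. The interaction score is the log2 change in variant frequency from input to selection, with pseudocount 1 where absent.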
# PUM1 PUF domain R6-FYQ = target: T1, PUM1 PUF domain R6-FYQ (Homo sapiens, UniProt Q14671 828-1176, N1043F)
# T1 sequence: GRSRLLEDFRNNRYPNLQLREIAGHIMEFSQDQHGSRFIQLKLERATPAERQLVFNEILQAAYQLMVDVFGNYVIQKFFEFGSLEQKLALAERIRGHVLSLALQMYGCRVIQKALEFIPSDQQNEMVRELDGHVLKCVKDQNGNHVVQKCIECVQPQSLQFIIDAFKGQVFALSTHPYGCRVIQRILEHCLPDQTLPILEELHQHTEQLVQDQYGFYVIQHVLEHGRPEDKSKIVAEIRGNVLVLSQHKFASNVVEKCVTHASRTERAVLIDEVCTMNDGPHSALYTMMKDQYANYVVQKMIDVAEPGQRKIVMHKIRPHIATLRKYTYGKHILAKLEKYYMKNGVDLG
# How it was run: as §1
# PUM1 PUF domain R3-CRV = PUM1 PUF domain R3-CRV (Homo sapiens, UniProt Q14671 828-1176, Q939V)
# How it was run: as §1
# PUM1 PUF domain R6-LWG = target: T2, PUM1 PUF domain R6-LWG (Homo sapiens, UniProt Q14671 828-1176, N1043L;Y1044W;Q1047G)
# T2 sequence: T1 sequence with F216L, Y217W, Q220G
# How it was run: as §1
# PUM1 PUF domain R6-QYS = target: T3, PUM1 PUF domain R6-QYS (Homo sapiens, UniProt Q14671 828-1176, N1043Q;Q1047S)
# T3 sequence: T1 sequence with F216Q, Q220S
# How it was run: as §1
# PUM1 PUF domain R4-SLS = PUM1 PUF domain R4-SLS (Homo sapiens, UniProt Q14671 828-1176, N971S;H972L;Q975S)
# How it was run: as §1
# PUM1 PUF domain R5-MRV = PUM1 PUF domain R5-MRV (Homo sapiens, UniProt Q14671 828-1176, C1007M;Q1011V)
# How it was run: as §1
# PUM1 PUF domain R4-PWG = PUM1 PUF domain R4-PWG (Homo sapiens, UniProt Q14671 828-1176, N971P;H972W;Q975G)
# How it was run: as §1
# PUM1 PUF domain R3-FSR = PUM1 PUF domain R3-FSR (Homo sapiens, UniProt Q14671 828-1176, C935F;R936S;Q939R)
# How it was run: as §1
# PUM1 PUF domain R5-RAD = PUM1 PUF domain R5-RAD (Homo sapiens, UniProt Q14671 828-1176, C1007R;R1008A;Q1011D)
# How it was run: as §1
# PUM1 PUF domain R5-LYD = PUM1 PUF domain R5-LYD (Homo sapiens, UniProt Q14671 828-1176, C1007L;R1008Y;Q1011D)
# How it was run: as §1
# PUM1 PUF domain R5-NAV = PUM1 PUF domain R5-NAV (Homo sapiens, UniProt Q14671 828-1176, C1007N;R1008A;Q1011V)
# How it was run: as §1
# PUM1 PUF domain R7-RRV = PUM1 PUF domain R7-RRV (Homo sapiens, UniProt Q14671 828-1176, S1079R;N1080R;E1083V)
# How it was run: as §1
# PUM1 PUF domain R3-RVQ = PUM1 PUF domain R3-RVQ (Homo sapiens, UniProt Q14671 828-1176, C935R;R936V)
# How it was run: as §1
# PUM1 PUF domain R3-GHF = PUM1 PUF domain R3-GHF (Homo sapiens, UniProt Q14671 828-1176, C935G;R936H;Q939F)
# How it was run: as §1
# PUM1 PUF domain R5-QCL = PUM1 PUF domain R5-QCL (Homo sapiens, UniProt Q14671 828-1176, C1007Q;R1008C;Q1011L)
# How it was run: as §1
# PUM1 PUF domain R5-EGE = PUM1 PUF domain R5-EGE (Homo sapiens, UniProt Q14671 828-1176, C1007E;R1008G;Q1011E)
# How it was run: as §1
# PUM1 PUF domain R4-LFW = PUM1 PUF domain R4-LFW (Homo sapiens, UniProt Q14671 828-1176, N971L;H972F;Q975W)
# How it was run: as §1
# PUM1 PUF domain R7-DHV = PUM1 PUF domain R7-DHV (Homo sapiens, UniProt Q14671 828-1176, S1079D;N1080H;E1083V)
# How it was run: as §1
# PUM1 PUF domain R7-IFV = PUM1 PUF domain R7-IFV (Homo sapiens, UniProt Q14671 828-1176, S1079I;N1080F;E1083V)
# How it was run: as §1
sequence,measurement,setting,value
GGCUAGAACUAGUGGAUCCCCCGGCGCCCGGCGGCUCGAGCCCGGGUAAGUGUAAAUAGUCUGCAUGCCGCCGGGCGCCAUGCCUGCAGGUCGACUCUAGAAAACAUG,binding signal,PUM1 PUF domain R4-LGL,3.33 log2 enrichment (interaction score)
same,binding signal,PUM1 PUF domain R6-FYQ,4.7 log2 enrichment (interaction score)
same,binding signal,PUM1 PUF domain R3-CRV,2.9 log2 enrichment (interaction score)
same,binding signal,PUM1 PUF domain R6-LWG,6.16 log2 enrichment (interaction score)
same,binding signal,PUM1 PUF domain R6-QYS,3.68 log2 enrichment (interaction score)
same,binding signal,PUM1 PUF domain R4-SLS,2.39 log2 enrichment (interaction score)
same,binding signal,PUM1 PUF domain R5-MRV,1.85 log2 enrichment (interaction score)
same,binding signal,PUM1 PUF domain R4-PWG,5.84 log2 enrichment (interaction score)
GGCUAGAACUAGUGGAUCCCCCGGCGCCCGGCGGCUCGAGCCCGGGUAAGUGUAAGUAGUCUGCAUGCCGCCGGGCGCCAUGCCUGCAGGUCGACUCUAGAAAACAUG,binding signal,PUM1 PUF domain R3-FSR,3.48 log2 enrichment (interaction score)
same,binding signal,PUM1 PUF domain R3-CRV,1.31 log2 enrichment (interaction score)
GGCUAGAACUAGUGGAUCCCCCGGCGCCCGGCGGCUCGAGCCCGGGUAAGUGUUAAUAGUCUGCAUGCCGCCGGGCGCCAUGCCUGCAGGUCGACUCUAGAAAACAUG,binding signal,PUM1 PUF domain R5-RAD,1.31 log2 enrichment (interaction score)
same,binding signal,PUM1 PUF domain R5-LYD,3.06 log2 enrichment (interaction score)
same,binding signal,PUM1 PUF domain R5-NAV,2.55 log2 enrichment (interaction score)
same,binding signal,PUM1 PUF domain R5-MRV,2.34 log2 enrichment (interaction score)
GGCUAGAACUAGUGGAUCCCCCGGCGCCCGGCGGCUCGAGCCCGGGUAAGUCUAAAUAGUCUGCAUGCCGCCGGGCGCCAUGCCUGCAGGUCGACUCUAGAAAACAUG,binding signal,PUM1 PUF domain R7-RRV,4.92 log2 enrichment (interaction score)
GGCUAGAACUAGUGGAUCCCCCGGCGCCCGGCGGCUCGAGCCCGGGUAAGUGUAAUUAGUCUGCAUGCCGCCGGGCGCCAUGCCUGCAGGUCGACUCUAGAAAACAUG,binding signal,PUM1 PUF domain R3-CRV,1.05 log2 enrichment (interaction score)
same,binding signal,PUM1 PUF domain R3-RVQ,2.03 log2 enrichment (interaction score)
same,binding signal,PUM1 PUF domain R3-GHF,2.21 log2 enrichment (interaction score)
GGCUAGAACUAGUGGAUCCCCCGGCGCCCGGCGGCUCGAGCCCGGGUAAGUGUGAAUAGUCUGCAUGCCGCCGGGCGCCAUGCCUGCAGGUCGACUCUAGAAAACAUG,binding signal,PUM1 PUF domain R5-QCL,2.87 log2 enrichment (interaction score)
same,binding signal,PUM1 PUF domain R5-NAV,1.26 log2 enrichment (interaction score)
same,binding signal,PUM1 PUF domain R5-EGE,2.78 log2 enrichment (interaction score)
same,binding signal,PUM1 PUF domain R5-MRV,2.45 log2 enrichment (interaction score)
GGCUAGAACUAGUGGAUCCCCCGGCGCCCGGCGGCUCGAGCCCGGGUAAGUGUAUAUAGUCUGCAUGCCGCCGGGCGCCAUGCCUGCAGGUCGACUCUAGAAAACAUG,binding signal,PUM1 PUF domain R4-LFW,3.89 log2 enrichment (interaction score)
same,binding signal,PUM1 PUF domain R4-PWG,6.71 log2 enrichment (interaction score)
GGCUAGAACUAGUGGAUCCCCCGGCGCCCGGCGGCUCGAGCCCGGGUAAGUUUAAAUAGUCUGCAUGCCGCCGGGCGCCAUGCCUGCAGGUCGACUCUAGAAAACAUG,binding signal,PUM1 PUF domain R7-RRV,4.01 log2 enrichment (interaction score)
same,binding signal,PUM1 PUF domain R7-DHV,5.24 log2 enrichment (interaction score)
GGCUAGAACUAGUGGAUCCCCCGGCGCCCGGCGGCUCGAGCCCGGGUAAGUAUAAAUAGUCUGCAUGCCGCCGGGCGCCAUGCCUGCAGGUCGACUCUAGAAAACAUG,binding signal,PUM1 PUF domain R7-IFV,2.59 log2 enrichment (interaction score)
GGCUAGAACUAGUGGAUCCCCCGGCGCCCGGCGGCUCGAGCCCGGGUAAGUGUCAAUAGUCUGCAUGCCGCCGGGCGCCAUGCCUGCAGGUCGACUCUAGAAAACAUG,binding signal,PUM1 PUF domain R5-RAD,2.61 log2 enrichment (interaction score)
GGCUAGAACUAGUGGAUCCCCCGGCGCCCGGCGGCUCGAGCCCGGGUAAGUGUACAUAGUCUGCAUGCCGCCGGGCGCCAUGCCUGCAGGUCGACUCUAGAAAACAUG,binding signal,PUM1 PUF domain R4-PWG,5.43 log2 enrichment (interaction score)
